# Source: PubChem (several laboratories)
# Most compounds without a hit are left out; they make up all but 1.5% or so of the library.
# PKA inh = inhibitors of human protein kinase A | PKA Kemptide phosphorylation, Kinase-Glo ATP luminescence | hit rate 0.1% among 65,000 | inhibition, % at 6 µM;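 active means inhibition above the screen-wide mean inhibition plus 3 SD, cut at about 21% in these data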
# ROCK2 inh = blocks human Rho kinase 2 activity; O75116; purified ROCK2, Kinase-Glo ATP depletion luminescence; inhibition, % at 6 µM; hit rate 0.35% among 60,000; AID 604;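 active means inhibition above the screen-wide mean inhibition plus 3 SD, cut at about 18% in these data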;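 further: plate controls were DMSO wells for no effect and Y-27632 control wells after no-enzyme background subtraction for full effect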
# JNK3 blocker = inhibitors of human JNK3 kinase. purified JNK3 kinase activity, HTS. P53779. AID 746. inhibition, % at 8 µM. hit rate 0.61% among 60,000; in the data active means inhibition above about 17%;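 further: 0% = DMSO and 100% = reference inhibitor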
# PLK1 kinase inh = PLK1 (human) kinase inhibition; P53350; recombinant PLK1 kinase, TR-FRET peptide phosphorylation; inhibition, % at 10 µM; hit rate 0.53% among 97,000; AID 619;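 active means inhibition of 50% or more in the single-concentration screen; inactive means inhibition below 50%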;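 further: 0% = DMSO max control and 100% = H-89 dihydrochloride min control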
# Plk1 PBD FP = inhibitors of human Plk1 polo box domain binding; P53350; Plk1 PBD phosphopeptide binding, fluorescence polarization; inhibition, %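 (tested at about 20 µM)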; hit rate 0.13% among 97,000; AID 693; in the data active means inhibition above about 34%, passing the limit was not always enough
# FAK inh = FAK (human) kinase inhibition; biochemical FAK kinase activity assay; inhibition, %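 (tested at 7 µM)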; hit rate 0.84% among 97,000; AID 727;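 further: 0% = DMSO and 100% = reference compound high control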
# Target sequence (Q05397 whole entry, looked up): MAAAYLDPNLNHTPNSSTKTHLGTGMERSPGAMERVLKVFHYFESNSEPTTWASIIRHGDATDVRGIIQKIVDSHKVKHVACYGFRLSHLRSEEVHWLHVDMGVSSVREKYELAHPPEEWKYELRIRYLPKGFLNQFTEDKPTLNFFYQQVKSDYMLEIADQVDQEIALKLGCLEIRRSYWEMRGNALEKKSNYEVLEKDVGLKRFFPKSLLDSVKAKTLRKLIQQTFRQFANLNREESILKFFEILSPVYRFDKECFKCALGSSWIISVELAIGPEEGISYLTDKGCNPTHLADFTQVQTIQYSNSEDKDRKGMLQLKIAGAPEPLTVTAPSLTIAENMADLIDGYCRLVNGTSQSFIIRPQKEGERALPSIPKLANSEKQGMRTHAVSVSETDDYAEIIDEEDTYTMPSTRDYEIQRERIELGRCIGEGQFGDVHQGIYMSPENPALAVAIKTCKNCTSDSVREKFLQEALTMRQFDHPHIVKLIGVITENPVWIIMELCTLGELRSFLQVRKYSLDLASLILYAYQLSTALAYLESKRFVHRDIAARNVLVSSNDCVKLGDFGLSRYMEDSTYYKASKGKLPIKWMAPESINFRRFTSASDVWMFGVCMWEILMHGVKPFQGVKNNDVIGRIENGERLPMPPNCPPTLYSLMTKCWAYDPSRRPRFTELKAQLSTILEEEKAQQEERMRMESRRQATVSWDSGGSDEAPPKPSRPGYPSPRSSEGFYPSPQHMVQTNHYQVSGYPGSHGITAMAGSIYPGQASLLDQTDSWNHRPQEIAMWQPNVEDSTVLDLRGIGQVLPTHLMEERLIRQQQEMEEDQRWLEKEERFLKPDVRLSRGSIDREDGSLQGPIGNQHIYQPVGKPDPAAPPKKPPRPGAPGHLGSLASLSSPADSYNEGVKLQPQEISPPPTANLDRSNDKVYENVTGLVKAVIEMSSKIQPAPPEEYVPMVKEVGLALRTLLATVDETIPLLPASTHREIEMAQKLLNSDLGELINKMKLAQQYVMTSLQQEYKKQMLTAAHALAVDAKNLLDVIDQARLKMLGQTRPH
# FAK inh confirm = confirmation of human focal adhesion kinase (FAK) inhibitors | AID 794 | inhibition, % at 7 µM | shares compounds with FAK inh | hit rate 28% among 750 | FAK kinase biochemical inhibition assay
# * = called active by the depositor; · = no result shown. Unless noted, no stated cut-off is given here; in the data, active means inhibition above about 19%; inactive means the rest.
SMILES,PKA inh,ROCK2 inh,JNK3 blocker,PLK1 kinase inh,Plk1 PBD FP,FAK inh,FAK inh confirm
Nc1c2c(=O)oc(-c3ccccc3)cc2nn1-c1ccccc1,·,·,·,-11.8,-6.6,2.8,·
CC1(C)Cc2nc3nc(SCC(=O)NCCc4ccccc4)n(-c4ccccc4)c(=O)c3cc2CO1,·,·,·,-11.2,-18.9,7.6,·
CCOc1ccc2nc(NC3=NC(c4ccc(OC)cc4)CC(=O)N3)nc(C)c2c1 (stereo not given),·,·,·,-5.2,-3.2,35.8*,24.6*
COc1cccc(-c2[nH]nc3c2C(c2ccoc2)C(C#N)=C(N)O3)c1 (stereo not given),·,·,·,-7.0,24.1,2.8,·
Cc1ccccc1NC(=O)CCC(=O)OCC(=O)c1ccc(-c2ccccc2)cc1,·,·,·,-3.2,-13.6,5.0,·
CC(C)CCNC(=O)C(c1cccnc1)N(Cc1ccccc1)C(=O)Cn1nnc2ccccc21 (stereo not given),·,·,·,-2.0,-25.6,0.7,·
CCc1ccc2nc3n[nH]c(N)c3cc2c1,·,·,·,29.4,16.5,40.4*,19.6*
CCc1nc(SCC(=O)NNC(=O)C(C)C)c2ccccc2n1,·,·,·,-9.3,18.1,41.8*,18.8
Cc1noc(C)c1COC(=O)COc1cccc2c1OC(C)(C)C2,8.2,4.8,-0.8,-9.0,5.7,-0.5,·
N=c1n(CCN2CCOCC2)c2ccccc2n1CC(=O)c1ccc(Cl)c(Cl)c1,2.6,3.0,-5.2,-8.0,-24.2,95.3*,-1.9
Cn1c(SCC(=O)N2CCCCC2)nc2c([nH]c3ccccc32)c1=O,-0.1,4.2,0.7,-9.9,5.8,24.4*,2.3
COC(=O)c1sccc1-c1ccc(C(=O)Nc2cccc(Cl)c2)o1,·,·,·,-13.8,17.2,26.2*,7.2
CCc1nc(SCC(=O)NNC(=O)C2CCCCC2)c2ccccc2n1,·,·,·,-8.5,1.7,35.5*,20.2*
CCc1cc(=O)oc2cc(C)c(CN3CCCC3)c(O)c12,5.0,-9.7,5.3,16.9,29.2,28.5*,1.6
CC(=O)OC1(C(F)(F)F)Oc2ccccc2NC1=O (stereo not given),-1.6,-3.4,-7.3,·,·,·,·
CC(C)(C)S(=O)(=O)c1c(C(=O)O)cccc1C(=O)O,9.7,1.9,-3.8,-10.7,-3.8,0.7,·
Cc1ccc2c(n1)sc1c(-c3ccc(Br)cc3)c(C#N)c(N)nc12,·,·,·,-5.5,-8.9,29.2*,13.7
CCOC(=O)c1c(NC(=O)CSc2nncn2C)sc(C)c1C,·,·,·,-10.7,-19.1,-1.5,·
CCCCC1(O)CC(C(F)(F)F)=NN1C(=O)COc1ccccc1 (stereo not given),·,·,·,-12.9,5.8,-1.8,·
COc1ccc(C2C(C(C)=O)=C(C)Nc3ncnn32)cc1OC (stereo not given),8.3,3.3,3.6,-8.5,-11.3,-1.2,·
C=C(C)CN(CC)C(=O)COc1ccc(S(=O)(=O)Nc2ccc(OC)cc2)cc1,·,·,·,-16.1,12.6,29.8*,-0.1
COc1ccc(OC)c(N2C(=O)[C@@H]3C(c4ccccc4Cl)=NO[C@@H]3C2=O)c1,6.3,6.8,0.1,-7.7,-14.0,19.3*,8.2
Cc1nc(NCc2ccco2)c2oc3ccccc3c2n1,1.8,·,·,-5.3,4.9,23.9*,8.1
CC(=O)c1ccc(N2CCN(C(=S)Nc3ccccc3)CC2)cc1,·,·,·,-3.0,-8.9,-3.3,·
Clc1ccc(Cl)c(OCc2cc(-c3ccccc3Cl)on2)c1,·,·,·,-13.9,-4.8,-2.5,·
SMILES,PKA inh,ROCK2 inh,JNK3 blocker,PLK1 kinase inh,Plk1 PBD FP,FAK inh,FAK inh confirm
Cc1ccccc1-c1ccc(Nc2ccc(N3CCOCC3)cc2)nn1,11.6,·,·,-6.0,-27.6,31.0*,32.9*
COc1cc(C2CC(=O)c3cnc(N4CCN(Cc5ccccc5)CC4)nc3C2)cc(OC)c1OC (stereo not given),-0.3,-2.9,-0.2,-0.5,-8.9,19.2*,5.4
COc1ccc(N2Cc3cccc(C(=O)N4CCN(C(=O)c5ccco5)CC4)c3C2=O)cc1,6.6,1.5,5.4,-9.6,-17.5,49.3*,1.9
CCOC(=O)c1c(C)c(C(=O)NCc2ccccc2OC)c(C)n1C,8.0,9.1,-1.4,-3.5,-1.7,45.9*,-2.8
O=C1Nc2ccccc2Nc2ncccc21,·,·,·,-3.4,-10.4,38.7*,12.2
Cc1c(-c2ccc(Cl)cc2)oc(=O)c2c(N)n(-c3ccccc3)nc12,·,·,·,-28.7,26.7,24.1*,13.9
Cc1nnc(NC(=O)CSc2nc3ccccc3o2)s1,·,·,·,-8.3,0.6,-1.1,·
CCCOc1ccc(CNC(=S)N/N=C/c2ccc([N+](=O)[O-])cc2)cc1,·,·,·,-11.8,0.6,-0.2,·
c1ccn(-c2ncnc3sc4c(c23)CCCC4)c1,-0.1,3.7,-3.4,0.4,-4.5,-0.8,·
CN1CCN(S(=O)(=O)c2ccc(NC(=O)Cc3cccs3)cc2)CC1,6.2,5.7,0.2,-16.8,-4.1,0.5,·
COc1ccc2nc(N3CCC(O)CC3)c(C#N)cc2c1,13.7,3.9,-4.6,4.8,4.2,5.3,·
COc1ccc(CCn2c(=S)[nH]c3cc(C(=O)NCc4ccco4)ccc3c2=O)cc1OC,14.9,11.0,-2.5,-11.6,-10.9,35.2*,11.6
O=C(CSc1ccc2nnc(-c3ccc(Cl)cc3)n2n1)N1CCN(c2ccccc2)CC1,-6.7,-1.2,-4.1,·,·,·,·
COc1ccc(-c2nnc(SCC(=O)NCc3ccco3)n2C)cc1,3.8,1.7,-1.7,-5.8,23.9,0.0,·
O=c1[nH]ncc2c3ccccc3n(Cc3ccccc3)c12,7.3,4.3,5.0,34.3,1.1,20.0*,7.3
O=C(Oc1ccc(-c2cnc3ccccc3n2)cc1)c1ccc(Br)o1,·,·,·,-11.7,-5.3,47.4*,24.3*
CCOC(=O)C1=C(C)NC2=C(C(=O)CCC2)C1c1cccs1 (stereo not given),10.6,6.5,-5.1,-11.7,10.2,1.2,·
O=C(CCN1C(=O)c2ccccc2C1=O)N1CCN(Cc2ccccc2)CC1,·,·,·,-11.0,-14.2,-1.7,·
CCOc1ccc(-c2nnc3sc(COc4ccc(Cl)cc4)nn23)cc1,-1.1,7.5,1.0,-3.1,-2.8,21.0*,8.6
COC(=O)CNc1nc(-c2cccnc2)nc2ccccc12,5.5,8.1,0.2,·,·,·,·
CC1CCN(CC(O)COCCC23CC4CC(CC(C4)C2)C3)CC1 (stereo not given),·,·,·,25.0,-5.3,0.8,·
CN1C(=O)/C(=C/c2ccccc2OCc2ccccc2F)NC1=S,·,·,·,-1.8,-8.0,21.1*,3.1
CCOc1ccc(N(CC(=O)NCC2CCCO2)C(=O)CCC(=O)Nc2ccccn2)cc1 (stereo not given),·,·,·,-12.0,11.7,-0.9,·
Cc1ccc(CNc2ccc(O)cc2)cc1,-7.5,0.8,-11.0,-4.8,3.9,51.9*,-0.4
COc1ccc(C(=O)n2ccc(C)n2)cc1Br,1.0,1.4,9.1,-13.5,19.0,-0.4,·
Cc1ccc2c(c1)NC(=O)c1cccnc1N2,·,·,·,-13.5,5.6,11.6,·
COc1cccc(C(=O)N(Cc2ccc(N(C)C)cc2)C2CCS(=O)(=O)C2)c1 (stereo not given),3.9,5.4,-9.0,-5.7,-11.4,0.2,·
